From PubChem BioAssay (NCATS)
Results filed as inconclusive are left out. The source made the active and inactive calls. Calls come from the whole dose curve; as a rule, active = well fitted cell-killing curve with a large enough effect; inconclusive = small, poorly fitted or top-dose-only effect, or effect the other way; inactive = flat fitted curve, though single readings scatter. Where a SMILES comes first, the peptide text is derived from it.

Key:
Assay in all cases: Primary qHTS to identify gynecologic anti-cancer compounds using libraries of approved drugs and bioactive compounds (AID 1345084); note: nearly all actives have a fitted effect of over 55% in size
Settings in all cases: Gynecologic cancer cell panel viability, ATPlite luminescence, 48 h; series mostly up to 57.5 µM
[1] = system: PA-1
Procedure, shortened: (§1)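 In this quantitative HTS, cell killing is estimated from loss of ATP-dependent luciferase light. Cells see five compound concentrations over a 48 h exposure.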

[2] = system: SKOV3
Procedure, shortened: as §1

[3] = system: Tov-21-G
Procedure, shortened: as §1

[4] = system: Tov112D
Procedure, shortened: as §1
% is set by controls: 0 for no effect and ±100 for the full control effect.

CC(C)[C@@](O)(c1ccc2cc(OC(F)F)c(OC(F)F)cc2c1)c1cn[nH]n1
inactive: Potency [1] | Potency [2] | Potency [3] | Potency [4]

COc1cccc(OC)c1-c1nc(C(=O)N[C@@H](CC(C)C)C(=O)O)cn1-c1ccnc2cc(Cl)ccc12
inactive: Potency [1] | Potency [2] | Potency [3] | Potency [4]

CC(C)(O)C1CC=C(C(=O)OC[C@H]2O[C@@H](OC(=O)C3=CCC(C(C)(C)O)CC3)[C@H](O)[C@@H](O)[C@@H]2O)CC1 (stereo not given in full)
inactive: Potency [1] | Potency [2] | Potency [3] | Potency [4]

O=C(NC1CCN(CC(F)(F)F)CC1)c1ccc(-c2cccc(F)c2)nc1
inactive: Potency [1] | Potency [2] | Potency [3] | Potency [4]

CC(C)C1CCC(C(=O)N[C@@H](Cc2ccccc2)C(=O)O)CC1 (stereo not given in full)
inactive: Potency [1] | Potency [2] | Potency [3] | Potency [4]

CCC1=C(C)C(=O)C(C)CC12C(=O)CCC2C(=O)O (stereo not given)
inactive: Potency [1] | Potency [2] | Potency [3] | Potency [4]

CC(=O)O[C@H]1[C@H](O[C@H]2CC[C@]34C[C@]35CC[C@]3(C)[C@@H]([C@@]6(C)CC[C@@H](C(C)(C)O)O6)[C@@H](O)C[C@@]3(C)[C@@H]5C[C@H](O[C@@H]3O[C@H](CO)[C@@H](O)[C@H](O)[C@H]3O)[C@H]4C2(C)C)OC[C@@H](OC(C)=O)[C@@H]1O
inactive: Potency [1] | Potency [2] | Potency [3] | Potency [4]

CC(C)C1NC(=O)CNC(=O)C2CCCN2C(=O)C(Cc2c[nH]c3ccccc23)NC(=O)CNC(=O)C(Cc2ccc(O)cc2)NC(=O)CNC1=O (stereo not given) (cyclo(GVGYGWP); configuration not given here)
inactive: Potency [1] | Potency [2] | Potency [3] | Potency [4]

C=C1CCC2C(C)(C(=O)OC)CCCC2(C)C1CCC1=CCOC1=O (stereo not given)
inactive: Potency [1] | Potency [2] | Potency [3] | Potency [4]

Cc1ccc(C)c(NC(=O)CNS(=O)(=O)c2ccc3[nH]c(=O)oc3c2)c1
inactive: Potency [1] | Potency [2] | Potency [3] | Potency [4]

CC1=C2C(=O)C=C(CO[C@@H]3O[C@H](CO)[C@@H](O)[C@H](O)[C@H]3O)[C@@H]2[C@H]2OC(=O)[C@H](C)[C@@H]2[C@@H](O)C1
inactive: Potency [1] | Potency [2] | Potency [3] | Potency [4]

C[C@]1(OC(=O)/C=C/c2ccc(O)cc2)C[C@@H](O)[C@]2(O)C=CO[C@@H](O[C@@H]3O[C@H](CO)[C@@H](O)[C@H](O)[C@H]3O)C12 (stereo not given in full)
inactive: Potency [1] | Potency [2] | Potency [3] | Potency [4]

CC(=O)/C=C/C1(O)C(C)=CC(=O)CC1(C)C (stereo not given)
inactive: Potency [1] | Potency [2] | Potency [3] | Potency [4]

CCCc1[nH]nc2c1C(c1cc(Cl)cc(Cl)c1O)C(C#N)=C(N)O2 (stereo not given)
inactive: Potency [1] | Potency [2] | Potency [3] | Potency [4]

C[C@H]1[C@H](C)CC[C@]2(C(=O)OC3OC(CO)C(O)C(O)C3O)CC[C@]3(C(=O)O)C(=CCC4[C@@]5(C)CC[C@H](O[C@@H]6O[C@@H](C)[C@H](OC7OC(CO)C(O)C(O)C7O)[C@@H](O)[C@H]6O)C(C)(C)C5CC[C@]43C)[C@H]12 (stereo not given in full)
inactive: activity change, negative = cytotoxicity [1] -4.62% [at 11.6 µM] | activity change, negative = cytotoxicity [2] 0% [at 11.6 µM] | activity change, negative = cytotoxicity [3] 0.351% [at 11.6 µM] | activity change, negative = cytotoxicity [4] -1.72% [at 11.6 µM]

C=C1C(OC(C)=O)CCC2(C)CC3(O)OC(=O)C(C)=C3CC12 (stereo not given)
inactive: Potency [1] | Potency [2] | Potency [3] | Potency [4]

CC[C@@H](C)[C@H](N)C(=O)N1Cc2ccccc2C1
inactive: Potency [1] | Potency [2] | Potency [3] | Potency [4]

C=C[C@H]1[C@H](O[C@@H]2O[C@H](CO)[C@@H](O)[C@H](O)[C@H]2O)OC=C(C(=O)OC)[C@H]1CC=O
inactive: Potency [1] | Potency [2] | Potency [3] | Potency [4]

C=C(COC(=O)CC(C)C)C1Cc2cc(C(C)=O)ccc2O1 (stereo not given)
inactive: Potency [1] | Potency [2] | Potency [3] | Potency [4]

NC(N)=NCCC[C@H](NC(=O)c1sccc1NS(=O)(=O)c1cccc2nsnc12)C(=O)O
inactive: Potency [1] | Potency [2] | Potency [3] | Potency [4]

CC(=O)OC1C(O)C(C)(O)C(/C=C/C(=O)O)C2(C)CCCC(C)(C)C12 (stereo not given)
inactive: Potency [1] | Potency [2] | Potency [3] | Potency [4]

CC1=COC(OC2OC(CO)C(O)C(O)C2O)C2C(CO)CC(OC(=O)/C=C/c3ccc(O)cc3)C12 (stereo not given)
inactive: Potency [1] | Potency [2] | Potency [3] | Potency [4]

CC1(O)CCC2C(C3C1CCC3(C)O)C2(C)C (stereo not given)
inactive: Potency [1] | Potency [2] | Potency [3] | Potency [4]

CC1(C(=O)O)CC[C@]2(C(=O)OC3OC(CO)C(O)C(O)C3O)CC[C@]3(C)C(=CCC4[C@@]5(C)CC[C@H](OC6OCC(O)C(O)C6OC6OC(CO)C(O)C(O)C6O)C(C)(C)C5CC[C@]43C)C2C1 (stereo not given in full)
inactive: activity change, negative = cytotoxicity [1] -1.65% [at 11.6 µM] | activity change, negative = cytotoxicity [2] -6.88% [at 11.6 µM] | activity change, negative = cytotoxicity [3] 15.1% [at 11.6 µM] | activity change, negative = cytotoxicity [4] -1.55% [at 11.6 µM]

C/C=C(\C)C(=O)OCC1OC(OC2OC(CO)C(O)C(O)C2O)C(O)C(O)C1O (stereo not given)
inactive: Potency [1] | Potency [2] | Potency [3] | Potency [4]
